In ChEMBL document CHEMBL3988442, “University of Dundee, Small-Polar-MMV Screening Library” (2021):
For some assays here: Potency and affinity values are given separately.

Tests used:
Design in all cases: scale not given: direction of the effect not stated beside the values
[1] = molecular target: Protein translocase subunit SecA (Escherichia coli (strain K12)) (UniProt P10408); assay: Assay to Identify E. coli SecA ATPase Inhibitors; format: functional; details: 30 µM
[2] = molecular target: T1, Ubiquitin-activating enzyme e1, putative (Leishmania donovani (strain BPK282A1)) (UniProt E9BSI1); assay: Leishmania donovani Ubiquitin Activating Enzyme (LdE1); format: functional; details: 30 µM
T1 sequence (whole entry): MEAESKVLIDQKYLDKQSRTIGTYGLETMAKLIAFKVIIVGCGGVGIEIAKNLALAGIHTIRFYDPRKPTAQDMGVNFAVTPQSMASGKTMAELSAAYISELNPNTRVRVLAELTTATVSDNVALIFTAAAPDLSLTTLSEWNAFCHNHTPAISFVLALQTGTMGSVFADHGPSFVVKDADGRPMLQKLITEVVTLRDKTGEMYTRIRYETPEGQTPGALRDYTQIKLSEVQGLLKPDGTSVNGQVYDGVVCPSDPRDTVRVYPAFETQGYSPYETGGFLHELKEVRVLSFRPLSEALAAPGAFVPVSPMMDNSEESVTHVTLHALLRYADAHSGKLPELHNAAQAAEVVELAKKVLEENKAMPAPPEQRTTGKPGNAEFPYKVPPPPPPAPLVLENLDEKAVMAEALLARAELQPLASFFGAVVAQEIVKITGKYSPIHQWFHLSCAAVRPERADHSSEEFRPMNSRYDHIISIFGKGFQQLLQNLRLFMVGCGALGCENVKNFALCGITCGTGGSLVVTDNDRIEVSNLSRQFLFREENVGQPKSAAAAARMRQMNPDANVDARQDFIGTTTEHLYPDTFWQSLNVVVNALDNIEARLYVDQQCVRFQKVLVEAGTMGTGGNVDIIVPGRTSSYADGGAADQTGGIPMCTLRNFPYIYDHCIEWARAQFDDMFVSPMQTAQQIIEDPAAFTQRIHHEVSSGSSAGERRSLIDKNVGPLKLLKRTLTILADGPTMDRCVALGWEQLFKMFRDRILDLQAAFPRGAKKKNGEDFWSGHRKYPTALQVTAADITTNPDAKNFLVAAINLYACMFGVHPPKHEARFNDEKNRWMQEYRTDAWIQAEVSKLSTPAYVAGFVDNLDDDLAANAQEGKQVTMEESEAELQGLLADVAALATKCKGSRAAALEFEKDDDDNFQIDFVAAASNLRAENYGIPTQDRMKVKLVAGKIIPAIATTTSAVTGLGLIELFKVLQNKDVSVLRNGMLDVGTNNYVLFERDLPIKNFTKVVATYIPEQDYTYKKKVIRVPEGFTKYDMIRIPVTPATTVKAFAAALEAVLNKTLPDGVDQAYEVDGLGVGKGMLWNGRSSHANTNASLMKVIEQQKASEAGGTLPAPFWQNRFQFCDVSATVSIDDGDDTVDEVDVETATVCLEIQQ

[3] = molecular target: Sialic acid-binding Ig-like lectin 9 (Homo sapiens) (UniProt Q9Y336); assay: Hs-Siglec9 ALPHAscreen SOP 20170721; details: 10 µM
Sialic acid-binding Ig-like lectin 9 (Homo sapiens), sequence (Q9Y336 whole entry): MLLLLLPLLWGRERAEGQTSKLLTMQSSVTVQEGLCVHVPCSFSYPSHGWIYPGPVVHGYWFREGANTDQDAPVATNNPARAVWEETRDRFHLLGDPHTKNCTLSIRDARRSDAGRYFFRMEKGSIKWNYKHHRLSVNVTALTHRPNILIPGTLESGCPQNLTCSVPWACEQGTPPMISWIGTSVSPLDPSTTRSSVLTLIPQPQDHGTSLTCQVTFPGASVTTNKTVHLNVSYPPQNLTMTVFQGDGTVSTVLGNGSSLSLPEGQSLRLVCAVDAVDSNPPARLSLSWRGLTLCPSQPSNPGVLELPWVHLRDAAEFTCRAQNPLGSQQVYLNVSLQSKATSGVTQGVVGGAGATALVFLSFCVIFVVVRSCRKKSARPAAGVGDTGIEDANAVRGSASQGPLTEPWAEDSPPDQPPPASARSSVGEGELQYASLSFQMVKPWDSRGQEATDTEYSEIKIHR

[4] = tested on: Trypanosoma cruzi; assay: Trypanosoma cruzi phosphomannomutase and mannose-1-phosphate guanylyltransferase assay; format: functional; details: 10 µM
[5] = molecular target: T2, Arginase-2, mitochondrial (Homo sapiens) (UniProt P78540); assay: in vitro enzyme assay to detect the production of urea directly proportional to the activity of Arginase II; format: functional; details: 33.3 µM; also: in the data most compounds retested in dose-response had high values
T2 sequence (whole entry): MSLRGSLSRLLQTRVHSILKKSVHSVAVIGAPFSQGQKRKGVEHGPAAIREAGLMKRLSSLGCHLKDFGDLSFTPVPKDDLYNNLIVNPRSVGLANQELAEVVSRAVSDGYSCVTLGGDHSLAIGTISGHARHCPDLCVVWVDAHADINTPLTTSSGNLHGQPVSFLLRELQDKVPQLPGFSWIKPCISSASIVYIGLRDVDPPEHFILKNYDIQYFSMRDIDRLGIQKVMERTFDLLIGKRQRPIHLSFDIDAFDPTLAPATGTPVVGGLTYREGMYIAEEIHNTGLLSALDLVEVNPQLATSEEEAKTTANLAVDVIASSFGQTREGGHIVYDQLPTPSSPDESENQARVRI

[6] = molecular target: T3, Proteasome subunit beta (Trypanosoma cruzi) (UniProt O96673); assay: Trypanosoma cruzi proteasome chymotrypsin-like activity (TcProtChymo) assay.; also: in the data most compounds retested in dose-response had high values; format: functional; details: 9.37 µM
T3 sequence (whole entry): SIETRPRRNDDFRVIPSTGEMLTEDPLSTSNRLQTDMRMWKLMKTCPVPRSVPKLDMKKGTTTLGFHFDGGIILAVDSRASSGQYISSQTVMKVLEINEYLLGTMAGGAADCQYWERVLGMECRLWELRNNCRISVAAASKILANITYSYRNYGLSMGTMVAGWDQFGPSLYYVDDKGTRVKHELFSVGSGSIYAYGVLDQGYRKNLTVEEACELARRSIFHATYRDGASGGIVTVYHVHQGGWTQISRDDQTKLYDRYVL

[7] = species: Homo sapiens; assay: To identify inhibition of the IFN signalling (Jak-Stat) pathway via expression of an eGFP reporter gene under the control of an IFN-stimulated response element (ISRE) containing MxA promoter.; format: functional; details: 30 µM
[8] = molecular target: T4, Tyrosyl-tRNA synthetase, putative (Trypanosoma cruzi (strain CL Brener)) (UniProt Q4DSP6); assay: Trypanosoma cruzi tyrosyl tRNA synthetase (TcYRS) _High Tyrosine SOP; format: functional; details: 30 µM; also: in the data most compounds retested in dose-response had high values
T4 sequence (whole entry): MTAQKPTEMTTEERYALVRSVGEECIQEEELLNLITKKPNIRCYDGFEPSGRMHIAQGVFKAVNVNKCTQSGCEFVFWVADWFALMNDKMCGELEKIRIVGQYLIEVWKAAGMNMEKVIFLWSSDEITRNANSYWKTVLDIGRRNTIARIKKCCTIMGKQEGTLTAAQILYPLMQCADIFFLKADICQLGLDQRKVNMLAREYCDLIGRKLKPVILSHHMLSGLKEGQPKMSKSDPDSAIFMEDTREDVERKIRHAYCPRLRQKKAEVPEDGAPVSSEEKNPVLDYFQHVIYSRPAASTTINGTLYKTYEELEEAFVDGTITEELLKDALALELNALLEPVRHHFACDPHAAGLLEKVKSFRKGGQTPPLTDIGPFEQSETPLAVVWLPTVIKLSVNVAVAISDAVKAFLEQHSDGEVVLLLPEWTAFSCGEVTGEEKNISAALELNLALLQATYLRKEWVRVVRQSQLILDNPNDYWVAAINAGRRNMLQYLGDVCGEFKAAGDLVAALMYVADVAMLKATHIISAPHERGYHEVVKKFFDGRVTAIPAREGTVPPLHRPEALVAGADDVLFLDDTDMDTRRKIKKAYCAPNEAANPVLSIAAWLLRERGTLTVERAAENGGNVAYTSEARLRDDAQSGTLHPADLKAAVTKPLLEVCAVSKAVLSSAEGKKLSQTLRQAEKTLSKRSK

[9] = molecular target: T4, Tyrosyl-tRNA synthetase, putative (Trypanosoma cruzi (strain CL Brener)); assay: Trypanosoma cruzi tyrosyl tRNA synthetase (TcYRS) SOP; format: functional; details: 30 µM
[10] = molecular target: Chromo domain-containing protein 1 (Saccharomyces cerevisiae (strain ATCC 204508 / S288c) (Baker's yeast)) (UniProt P32657); assay: ScCHD-1 Enzyme Inhibition Assay; format: functional; details: 30 µM; also: in the data most compounds retested in dose-response had high values
Chromo domain-containing protein 1 (Saccharomyces cerevisiae (strain ATCC 204508 / S288c) (Baker's yeast)), sequence (P32657 whole entry, the tested form may be a part): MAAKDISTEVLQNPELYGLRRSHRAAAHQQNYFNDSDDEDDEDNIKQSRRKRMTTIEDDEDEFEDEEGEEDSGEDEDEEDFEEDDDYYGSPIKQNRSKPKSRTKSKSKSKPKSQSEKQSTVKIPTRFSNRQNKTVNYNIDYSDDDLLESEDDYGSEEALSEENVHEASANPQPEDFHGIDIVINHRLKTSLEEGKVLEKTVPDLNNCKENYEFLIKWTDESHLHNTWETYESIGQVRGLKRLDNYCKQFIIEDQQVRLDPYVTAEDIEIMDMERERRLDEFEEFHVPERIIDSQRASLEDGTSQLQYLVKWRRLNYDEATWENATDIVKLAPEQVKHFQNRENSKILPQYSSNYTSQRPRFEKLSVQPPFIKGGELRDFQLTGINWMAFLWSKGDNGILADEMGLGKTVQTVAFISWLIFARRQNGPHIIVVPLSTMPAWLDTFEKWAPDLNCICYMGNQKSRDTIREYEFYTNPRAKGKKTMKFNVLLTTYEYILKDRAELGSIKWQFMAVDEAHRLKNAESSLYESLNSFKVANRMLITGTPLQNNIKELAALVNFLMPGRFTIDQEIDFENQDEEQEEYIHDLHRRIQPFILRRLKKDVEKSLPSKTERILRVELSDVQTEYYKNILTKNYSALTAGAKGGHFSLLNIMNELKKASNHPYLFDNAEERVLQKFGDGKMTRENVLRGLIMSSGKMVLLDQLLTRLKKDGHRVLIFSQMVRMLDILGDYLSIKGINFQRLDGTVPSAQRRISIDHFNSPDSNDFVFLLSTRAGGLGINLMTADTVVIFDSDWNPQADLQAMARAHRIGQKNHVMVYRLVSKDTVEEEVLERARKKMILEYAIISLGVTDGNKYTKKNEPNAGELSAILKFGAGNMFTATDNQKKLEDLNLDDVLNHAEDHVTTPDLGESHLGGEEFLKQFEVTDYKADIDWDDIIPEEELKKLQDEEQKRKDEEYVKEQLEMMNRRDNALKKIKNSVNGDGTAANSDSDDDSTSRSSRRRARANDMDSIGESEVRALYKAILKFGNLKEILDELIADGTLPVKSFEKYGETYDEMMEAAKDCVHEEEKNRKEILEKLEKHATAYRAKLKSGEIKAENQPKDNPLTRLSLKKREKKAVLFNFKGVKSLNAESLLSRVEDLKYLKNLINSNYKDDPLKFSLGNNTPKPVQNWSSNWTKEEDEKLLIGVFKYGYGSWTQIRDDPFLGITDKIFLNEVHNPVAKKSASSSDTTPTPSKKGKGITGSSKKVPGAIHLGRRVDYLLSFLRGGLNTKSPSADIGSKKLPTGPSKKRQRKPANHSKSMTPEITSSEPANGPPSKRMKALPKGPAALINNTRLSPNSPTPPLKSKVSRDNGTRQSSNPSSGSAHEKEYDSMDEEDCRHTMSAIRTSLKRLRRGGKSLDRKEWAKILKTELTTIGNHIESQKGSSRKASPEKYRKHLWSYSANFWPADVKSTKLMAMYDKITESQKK

Protein translocase subunit SecA (Escherichia coli (strain K12)), sequence (P10408 whole entry): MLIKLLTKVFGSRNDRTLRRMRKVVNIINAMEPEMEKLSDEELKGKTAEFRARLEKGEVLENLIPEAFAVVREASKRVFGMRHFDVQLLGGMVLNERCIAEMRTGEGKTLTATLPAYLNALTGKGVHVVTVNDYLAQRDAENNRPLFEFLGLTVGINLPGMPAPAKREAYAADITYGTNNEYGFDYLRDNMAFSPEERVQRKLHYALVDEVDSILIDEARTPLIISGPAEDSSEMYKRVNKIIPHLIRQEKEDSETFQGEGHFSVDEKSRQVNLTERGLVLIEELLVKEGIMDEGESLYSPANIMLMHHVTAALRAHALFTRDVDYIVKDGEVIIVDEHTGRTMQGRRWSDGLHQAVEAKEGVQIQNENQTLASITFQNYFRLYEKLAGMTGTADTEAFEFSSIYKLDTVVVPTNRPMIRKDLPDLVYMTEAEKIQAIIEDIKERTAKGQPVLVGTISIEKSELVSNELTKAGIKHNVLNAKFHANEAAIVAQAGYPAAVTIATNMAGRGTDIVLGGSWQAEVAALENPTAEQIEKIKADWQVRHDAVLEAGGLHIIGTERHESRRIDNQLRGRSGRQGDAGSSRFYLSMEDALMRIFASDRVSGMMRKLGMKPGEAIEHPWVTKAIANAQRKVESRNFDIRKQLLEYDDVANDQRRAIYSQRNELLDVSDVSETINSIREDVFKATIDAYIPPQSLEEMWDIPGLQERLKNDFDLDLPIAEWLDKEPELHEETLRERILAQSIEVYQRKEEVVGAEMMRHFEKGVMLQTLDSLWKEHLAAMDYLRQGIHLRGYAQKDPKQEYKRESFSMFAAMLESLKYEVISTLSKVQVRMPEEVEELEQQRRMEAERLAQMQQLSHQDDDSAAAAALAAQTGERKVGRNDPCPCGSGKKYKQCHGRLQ

COCC(=O)N1CCC2(CCN(Cc3ccccn3)CC2)CC1
Percent Effect [1]: -4.25%
Percent Effect [2]: 6.49%
Percent Effect [3]: 6.7%
Percent Effect [4]: 4.77%
Percent Effect [5]: 11.7%
Percent Effect [6]: 12.3%
Percent Effect [7]: -3.67%
Percent Effect [8]: 1.58%
Percent Effect [9]: 5.13%
Percent Effect [10]: 15%

Cc1nc(CN2CCCC(CCc3c(F)cccc3F)C2)c[nH]1 (stereo not given)
Percent Effect [1]: -4.35%
Percent Effect [2]: -13.5%
Percent Effect [3]: 23.7%
Percent Effect [4]: 9.6%
Percent Effect [5]: -6.64%
Percent Effect [6]: 1.37%
Percent Effect [7]: 18.7%
Percent Effect [8]: 5.85%
Percent Effect [9]: 7.32%
Percent Effect [10]: 96.9%

Cc1ccc(CNC(=O)N2CCN(Cc3ccsc3)CC2)n1C
Percent Effect [1]: -3.87%
Percent Effect [2]: 2.67%
Percent Effect [3]: -1.44%
Percent Effect [4]: -5.42%
Percent Effect [5]: -5.76%
Percent Effect [6]: 14.5%
Percent Effect [7]: 15.6%
Percent Effect [8]: 2.63%
Percent Effect [9]: -17.9%
Percent Effect [10]: -19.4%

Cc1nccn1C1CCCN(C(=O)COCC(F)(F)F)C1 (stereo not given)
Percent Effect [1]: -0.686%
Percent Effect [2]: 2.56%
Percent Effect [3]: 10.1%
Percent Effect [4]: 0.845%
Percent Effect [5]: -2.05%
Percent Effect [6]: 0.597%
Percent Effect [7]: -3.59%
Percent Effect [8]: -3.35%
Percent Effect [9]: -1.21%
Percent Effect [10]: -1.66%

CC1CCCN(C(=O)c2cccc(CS(C)(=O)=O)c2)C1 (stereo not given)
Percent Effect [1]: 0.484%
Percent Effect [2]: 15.4%
Percent Effect [3]: -22.1%
Percent Effect [4]: 2.72%
Percent Effect [5]: -0.41%
Percent Effect [6]: 22.4%
Percent Effect [7]: 6.02%
Percent Effect [8]: 4.31%
Percent Effect [9]: 22.9%
Percent Effect [10]: 20.9%

CCn1cnnc1CNC(=O)N1CCOCC1
Percent Effect [1]: -3.29%
Percent Effect [2]: 0%
Percent Effect [3]: 6.4%
Percent Effect [4]: -3.41%
Percent Effect [5]: 2.66%
Percent Effect [6]: 2.97%
Percent Effect [7]: -3.83%
Percent Effect [8]: 2.63%
Percent Effect [9]: 0%
Percent Effect [10]: -2.64%

COCC(=O)N1CC[C@@H](N2CCOCC2)[C@@H]1Cc1ccccc1
Percent Effect [1]: -3.93%
Percent Effect [2]: 14.3%
Percent Effect [3]: -1.41%
Percent Effect [4]: 0.0974%
Percent Effect [5]: 13.8%
Percent Effect [6]: 22%
Percent Effect [7]: -2.33%
Percent Effect [8]: 17.4%
Percent Effect [9]: 15.4%
Percent Effect [10]: 2.12%

COc1ccc(C2CC(=O)Nc3c2cnn3C)cc1 (stereo not given)
Percent Effect [1]: -6.08%
Percent Effect [2]: 2.7%
Percent Effect [3]: -3.92%
Percent Effect [4]: -9.99%
Percent Effect [5]: -5.94%
Percent Effect [6]: 8.39%
Percent Effect [7]: 39.8%
Percent Effect [8]: -0.532%
Percent Effect [9]: 4.88%
Percent Effect [10]: -3.56%

COc1c(C2CCCN2Cc2c(C)noc2C)c(C)nn1C (stereo not given)
Percent Effect [1]: -5.49%
Percent Effect [2]: -2.67%
Percent Effect [3]: 0.668%
Percent Effect [4]: 5.82%
Percent Effect [5]: 1.33%
Percent Effect [6]: 6.19%
Percent Effect [7]: -12.5%
Percent Effect [8]: 0.526%
Percent Effect [9]: 5.13%
Percent Effect [10]: -8.53%

O=C(c1ccc(OCC2CC2)nc1)N1CCCC(n2ccnc2)C1 (stereo not given)
Percent Effect [1]: -2.4%
Percent Effect [2]: 12.8%
Percent Effect [3]: -6.85%
Percent Effect [4]: 2.72%
Percent Effect [5]: 6.97%
Percent Effect [6]: 9.64%
Percent Effect [7]: 5.6%
Percent Effect [8]: 8.13%
Percent Effect [9]: 22.9%
Percent Effect [10]: -4.73%

CN1CCOC(CNC(=O)Cc2ccccc2F)C1 (stereo not given)
Percent Effect [1]: -1.65%
Percent Effect [2]: 15.4%
Percent Effect [3]: -3.95%
Percent Effect [4]: 3.47%
Percent Effect [5]: 4.1%
Percent Effect [6]: 8.11%
Percent Effect [7]: -18.4%
Percent Effect [8]: 7.18%
Percent Effect [9]: 25.3%
Percent Effect [10]: -5.49%

Cc1nc(C)n(CC2CN(CCOCC(F)(F)F)CCO2)n1 (stereo not given)
Percent Effect [1]: -1.11%
Percent Effect [2]: 0%
Percent Effect [3]: 2.9%
Percent Effect [4]: 0.602%
Percent Effect [5]: 2.22%
Percent Effect [6]: 0.594%
Percent Effect [7]: 6.11%
Percent Effect [8]: -1.58%
Percent Effect [9]: 2.56%
Percent Effect [10]: -2.07%

COc1cccc(OC)c1CN1CCC2(CC(Nc3ccncn3)C2)C1 (stereo not given)
Percent Effect [1]: -0.631%
Percent Effect [2]: 1.33%
Percent Effect [3]: 2.05%
Percent Effect [4]: -4.93%
Percent Effect [5]: 1.77%
Percent Effect [6]: 3.61%
Percent Effect [7]: 11.6%
Percent Effect [8]: 5.29%
Percent Effect [9]: 5%
Percent Effect [10]: -14%

Cc1c[nH]cc1C(=O)N1CCN(CCc2cccs2)CC1
Percent Effect [1]: -4.85%
Percent Effect [2]: 5.13%
Percent Effect [3]: -6.52%
Percent Effect [4]: 3.29%
Percent Effect [5]: 2.05%
Percent Effect [6]: -3.67%
Percent Effect [7]: 3.15%
Percent Effect [8]: 5.26%
Percent Effect [9]: 8.43%
Percent Effect [10]: 0.816%
